Source: PubChem
A selection: hits, their analogues and other compounds. The true share with any hit is near 1.7%.
PAD4 inh – human PAD4 inhibitors, primary screen, biochemical, fluorescence polarization, 1536-well format; Protein-arginine deiminase type-4 (Homo sapiens), Q9UM07; recombinant PAD4, RCA probe fluorescence polarization; inhibition, % at 6.36 µM; 0.41% of 330,000 active; AID 485272, 2010;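 active = percent inhibition above a cutoff equal to the mean of all tested compounds plus 3 SD, cut at about 15% in these data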;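 note: 0% = PAD4 with RCA probe and DMSO and 100% = probe without PAD4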
GSTO1 inh – inhibitors of recombinant GSTO1, primary screen, counter-screen for RBBP9 inhibitor project, biochemical, fluorescence polarization; Glutathione S-transferase omega-1 (Homo sapiens), P78417; inhibition, % at 5.96 µM; AID 1974, 2009; 1.1% of 300,000 active; activity-based probe fluorescence polarization;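 active = inhibition above the campaign mean inhibition plus 3 SD, cut at about 35% in these data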;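 note: 0% = GSTO1-1 with DMSO and 100% = wells lacking GSTO1-1 enzyme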
Target sequence (P78417 whole entry, looked up): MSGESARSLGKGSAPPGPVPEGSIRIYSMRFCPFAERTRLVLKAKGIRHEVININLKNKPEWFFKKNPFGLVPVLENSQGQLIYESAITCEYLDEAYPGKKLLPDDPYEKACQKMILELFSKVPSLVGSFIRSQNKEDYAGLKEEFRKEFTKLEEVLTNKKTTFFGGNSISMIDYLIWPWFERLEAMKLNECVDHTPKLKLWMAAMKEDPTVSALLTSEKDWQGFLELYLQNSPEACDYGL
LYPLA2 inh – LYPLA2 inhibitors, primary screen, counter-screen for PME1 inhibitor project, biochemical, fluorescence polarization, FP-Rh probe ABPP | 0.38% of 320,000 active | recombinant LYPLA2 | inhibition, % at 5.9 µM | Acyl-protein thioesterase 2 (Homo sapiens), O95372 | AID 2177, 2009;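 active = inhibition above the screen-wide mean plus 3 SD, limit set per campaign, cut at about 26% in these data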;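 note: 0% = LYPLA2 with DMSO and 100% = wells lacking LYPLA2 enzyme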
PME-1 inh – PME-1 inhibitors via competitive probe labeling, primary screen, biochemical, fluorescence polarization, FP-Rh probe, HTS | Protein phosphatase methylesterase 1 (Homo sapiens), Q9Y570 | recombinant PME-1 | inhibition, % at 5.9 µM | 0.53% of 320,000 active;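 active = inhibition above the campaign mean of all compounds plus 3 SD, cut at about 26% in these data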;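 note: competitive labeling of PME-1 active site by serine hydrolase directed probe; 0% = PME-1 with DMSO and 100% = wells lacking PME-1 enzyme; inhibitors block probe labeling so polarization falls and inhibition rises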
LYPLA1 counter – LYPLA1 inhibitors, primary screen, counter-screen for PME1 inhibitor project, biochemical, fluorescence polarization, FP-Rh probe ABPP; recombinant LYPLA1; inhibition, % at 5.9 µM; 0.16% of 320,000 active; Acyl-protein thioesterase 1 (Homo sapiens), O75608;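 active = inhibition above the mean of all tested compounds plus 3 SD, set per campaign, cut at about 14% in these data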;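 note: inhibitors block serine hydrolase probe labeling of LYPLA1 so polarization falls; 0% = enzyme with DMSO and 100% = wells lacking LYPLA1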
Target sequence (O75608 whole entry, looked up): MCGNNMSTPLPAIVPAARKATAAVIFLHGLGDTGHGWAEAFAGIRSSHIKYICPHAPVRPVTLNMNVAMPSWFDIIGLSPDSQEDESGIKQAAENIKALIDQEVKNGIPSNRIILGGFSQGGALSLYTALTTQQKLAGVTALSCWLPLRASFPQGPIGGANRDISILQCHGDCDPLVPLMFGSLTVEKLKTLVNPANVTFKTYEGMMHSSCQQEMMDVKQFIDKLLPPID
Fam108B inh – mouse Fam108B serine hydrolase inhibitors, primary screen, counter-screen for RBBP9 inhibitor project, biochemical, fluorescence polarization; inhibition, % at 9.51 µM; 0.33% of 300,000 active; AID 1947, 2009; recombinant Fam108B, FP-Rh probe fluorescence polarization;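 active = inhibition above the screen mean inhibition plus 3 SD, computed separately per campaign, cut at about 18% in these data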;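 note: inhibitors lower polarization as less probe binds the enzyme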
* hit, by the source's call; nt = no result given.

SMILES	PAD4 inh	GSTO1 inh	LYPLA2 inh	PME-1 inh	LYPLA1 counter	Fam108B inh
Cc1nc(Cl)c(C(=O)NCc2ccccc2)c(C)c1Cl	2.0	5.7	-1.5	-0.4	-2.8	-1.2
Cc1cc(NS(=O)(=O)c2ccc(Nc3nc(-c4sc(N)nc4C)cs3)cc2)no1	-20.5	37.1*	-9.8	-7.6	-15.8	15.2
c1ccc2sc(Sc3ncnc4sccc34)nc2c1	3.2	3.2	3.1	-3.7	4.2	-0.6
O=C(Nc1ccc([N+](=O)[O-])cc1)Nc1ccc2c(c1)OCCO2	-9.5	-10.2	-7.6	11.8	-8.0	3.9
CCC1(c2ccc(F)cc2)NC(=O)N(CC(=O)NCc2ccccc2Cl)C1=O (centres undefined)	-2.7	-5.9	-4.6	-0.7	0.4	-5.4
Fc1cccc2sc(Nc3nc4cc5c(cc4s3)OCCO5)nc12	0.3	2.9	6.3	66.8*	-4.5	9.8
Cc1cc(C)c(C#N)c(SCc2c(F)cccc2[N+](=O)[O-])n1	1.4	-3.4	34.3*	-1.6	3.5	4.4
O=c1[nH]c2ccccc2c(O)c1SCCO	1.4	3.1	-0.2	-4.5	-2.0	-0.3
Cc1ccc(NC(=S)NC(=O)c2ccc(-c3ccc(Cl)cc3)o2)c(O)c1	4.4	-6.4	-18.1	29.8*	-14.3	-7.0
CC(C)Cc1nnc(NC(=O)CCC(=O)N2CCN(Cc3ccccc3)CC2)s1	0.0	-3.5	6.1	-0.7	-4.9	3.5
COc1ccc(-c2nn(-c3ccccc3)cc2/C=C2/SC(=S)N(CCC(=O)O)C2=O)cc1	-0.1	-11.7	5.2	3.5	5.8	0.5
CC1=NN(c2ccccc2)C(=O)/C1=C\C=C1/N(C)c2ccccc2C1(C)C	-8.9	72.0*	-4.5	3.0	-5.1	-1.0
O=C(/C=C1\NC2(CCCC2)Cc2ccccc21)C(=O)N/N=C/c1ccc(O)c(O)c1	-4.3	3.1	-7.0	32.0*	-13.0	10.8
CCc1nc2sc3c(c2c(=O)n1NC(=O)CCl)CCCC3	2.2	58.4*	9.6	4.5	5.6	2.0
CCn1cc(Br)c(C(=O)Nc2cccc(SC)c2)n1	-1.7	3.3	3.1	-3.7	-0.8	1.9
Cc1ccsc1/C=N/n1c(-c2cc(-c3ccccc3)n[nH]2)n[nH]c1=S	4.5	14.9	4.8	35.4*	2.4	5.2
C=CCC(CC=C)(NC(=O)c1ccccc1)c1ccccc1	-1.4	7.5	6.6	-0.4	-0.6	2.1
CCn1c(SCC(=O)NC2CCCCC2)nnc1-c1cccnc1	-2.8	2.7	-0.3	5.7	3.6	-2.1
Cc1nc2scc(-c3ccccc3)c2c(=O)n1N	-5.9	-4.0	-2.0	-5.9	2.5	-3.3
O=[N+]([O-])c1ccc(Sc2nc3ccccc3o2)c([N+](=O)[O-])c1	48.8*	12.1	9.6	4.3	1.8	12.4
Cc1cc(OCC(=O)OCC(=O)NCC2CCCO2)ccc1Cl (centres undefined)	0.9	nt	-2.3	-3.2	-2.6	nt
CC(=O)OC1=C(O)C(=O)c2ccccc2C1=O	-2.6	59.3*	3.5	-3.1	-1.1	-1.0
CC(=O)N/C(=C\c1cccc([N+](=O)[O-])c1)C(=O)NC1CCCCC1	-1.9	4.0	12.8	-1.3	8.4	3.5
CC(=O)c1cc(C#N)c(SCc2ccncc2)nc1C	1.9	-0.6	5.5	-15.7	0.4	3.2
O=C(N/N=C/c1c[nH]c2ccccc12)c1ccc([N+](=O)[O-])cc1Cl	1.1	10.4	6.5	26.4*	2.2	14.7
SMILES	PAD4 inh	GSTO1 inh	LYPLA2 inh	PME-1 inh	LYPLA1 counter	Fam108B inh
Brc1ccc(-c2ccc(C3Nc4cccc5cccc(c45)N3)o2)cc1	-4.2	nt	-5.2	41.3*	-13.9	nt
Cc1ccc(C(=O)Cc2ccccc2)o1	-4.0	4.5	-3.3	5.1	-0.9	-5.2
CCc1ccc(/C([O-])=C(/C(=S)NCCN2CCOCC2)[n+]2ccccc2)cc1	1.6	6.3	6.2	-1.2	3.0	-2.4
Cc1ccc2[nH]c(O)c(N=NC(=O)c3ccc(NS(=O)(=O)c4cccs4)cc3)c2c1	-4.6	-9.2	-11.8	51.5*	-3.8	17.9
COc1ccc(/C=N/Nc2snc(SC)c2C#N)cc1OC	10.5	9.4	2.0	39.7*	-4.0	10.8
CCOc1cccc(/C=C/c2ccc3cccc(O)c3n2)c1O	-4.5	-0.6	-2.6	35.8*	-6.4	2.9
Cc1ccc(NC(=S)NNC(=O)CSc2nnc(-c3ccc(Cl)cc3)n2C2CCCCC2)cc1	1.3	-1.8	6.4	-1.0	-0.7	0.3
CNc1cccccc1=S	11.1	37.0*	-0.6	-1.7	-0.9	0.7
O=C(O)/C=C/C(=O)N1N=C(c2ccco2)CC1c1ccco1 (centres undefined)	-6.3	-7.2	-2.7	-1.7	-0.7	-4.4
Cc1ccc(NC(=O)C(=Cc2ccc(C(=O)O)cc2)C(=O)Nc2ccc(C)cc2C)c(C)c1	-0.2	-35.3	4.0	-6.8	-2.1	-5.0
Cn1nnc(NCc2cc(Br)ccc2OCc2cccs2)n1	-7.6	-11.6	-1.0	-4.6	0.9	-4.7
Cc1ccc(NC(=S)NNC(=S)Nc2ccc(C)cc2C)cc1	2.7	47.4*	-0.8	2.0	-1.0	1.6
CN1CCN(CC(=O)Nc2ccc(OC(F)(F)F)cc2)CC1	-15.9	-7.2	-2.4	3.7	-2.3	-1.4
O=c1[nH][nH]c(-c2ccccc2O)c1C(C[N+](=O)[O-])c1ccc(Br)cc1 (centres undefined)	-15.3	29.3	1.1	-0.4	-0.2	3.7
COc1ccc(-c2cc3nc4ccccc4n3c(N)c2C#N)cc1	-4.6	38.5*	2.9	-6.7	-1.3	7.3
CCCCc1cc(=O)oc2cc(OCc3nn[nH]n3)ccc12	3.6	-5.6	-0.6	1.8	-1.0	4.8
O=C(c1ccc(-c2ccccc2)cc1)N1CCN(c2ccccc2)CC1	-1.3	2.3	21.9	-1.3	-0.3	-1.5
